Measured values reported in paper PMC7862700, “An all-to-all approach to the identification of sequence-specific readers for epigenetic DNA modifications on cytosine”.

What was measured:
Assay in all cases: DAPPL (digital affinity profiling via proximity ligation, sequencing); 10 mM Tris-HCl pH 7.5, 50 mM NaCl, 1 mM DTT, 4% glycerol, room temperature, 30 min; GST-TFs on glutathione beads, 16-mer random dsDNA library, 0.1% formaldehyde crosslink after washing; high values mean tight binding
Conditions in all cases: protein: recombinant; tags: N-terminal GST; dsDNA, one strand shown
FLI1 = molecular target: T1, FLI1 (Homo sapiens, UniProt Q01543 1-452)
T1 sequence: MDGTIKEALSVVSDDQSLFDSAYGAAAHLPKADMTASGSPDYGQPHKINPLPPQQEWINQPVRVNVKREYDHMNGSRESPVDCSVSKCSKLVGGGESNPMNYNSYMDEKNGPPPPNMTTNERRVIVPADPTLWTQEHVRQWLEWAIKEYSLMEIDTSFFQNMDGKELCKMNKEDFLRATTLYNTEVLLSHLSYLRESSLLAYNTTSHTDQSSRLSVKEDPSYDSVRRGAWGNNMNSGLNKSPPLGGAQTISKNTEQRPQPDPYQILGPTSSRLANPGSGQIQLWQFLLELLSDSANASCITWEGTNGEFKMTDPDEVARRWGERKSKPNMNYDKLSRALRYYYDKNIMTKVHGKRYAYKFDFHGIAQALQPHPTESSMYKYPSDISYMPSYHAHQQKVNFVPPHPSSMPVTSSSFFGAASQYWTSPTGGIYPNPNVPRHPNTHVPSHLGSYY
Outline: (§1)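 Binding signal is each hexamer's read frequency for a factor divided by its frequency in the tag-only sample. The factors were GST-fused human transcription factors from yeast, captured on glutathione beads, DNA-barcoded and pooled with that sample. Pools were incubated with 200 nmole of a random double-stranded 16-mer DNA library in Tris/NaCl/DTT/glycerol buffer at room temperature for 30 min, then washed, crosslinked with 0.1% formaldehyde, proximity-ligated with BsaI/T4 ligase (1 h, 37 °C), PCR-amplified and sequenced on an Illumina NextSeq500.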

ELK1 = molecular target: T2, ELK1 (Homo sapiens, UniProt P19419 1-428)
T2 sequence: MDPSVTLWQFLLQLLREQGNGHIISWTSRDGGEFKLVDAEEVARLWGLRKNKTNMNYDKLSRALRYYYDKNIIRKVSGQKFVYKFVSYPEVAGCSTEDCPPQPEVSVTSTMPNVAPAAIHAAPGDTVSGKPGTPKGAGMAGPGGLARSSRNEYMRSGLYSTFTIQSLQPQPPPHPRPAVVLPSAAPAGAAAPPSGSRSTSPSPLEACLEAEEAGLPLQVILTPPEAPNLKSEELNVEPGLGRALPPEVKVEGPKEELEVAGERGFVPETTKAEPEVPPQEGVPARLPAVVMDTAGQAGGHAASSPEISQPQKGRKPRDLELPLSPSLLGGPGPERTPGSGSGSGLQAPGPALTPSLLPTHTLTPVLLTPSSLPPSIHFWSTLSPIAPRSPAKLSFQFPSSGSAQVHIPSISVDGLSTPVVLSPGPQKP
Outline: as §1

GABPA = molecular target: T3, GABPA (Homo sapiens, UniProt Q06546 1-454)
T3 sequence: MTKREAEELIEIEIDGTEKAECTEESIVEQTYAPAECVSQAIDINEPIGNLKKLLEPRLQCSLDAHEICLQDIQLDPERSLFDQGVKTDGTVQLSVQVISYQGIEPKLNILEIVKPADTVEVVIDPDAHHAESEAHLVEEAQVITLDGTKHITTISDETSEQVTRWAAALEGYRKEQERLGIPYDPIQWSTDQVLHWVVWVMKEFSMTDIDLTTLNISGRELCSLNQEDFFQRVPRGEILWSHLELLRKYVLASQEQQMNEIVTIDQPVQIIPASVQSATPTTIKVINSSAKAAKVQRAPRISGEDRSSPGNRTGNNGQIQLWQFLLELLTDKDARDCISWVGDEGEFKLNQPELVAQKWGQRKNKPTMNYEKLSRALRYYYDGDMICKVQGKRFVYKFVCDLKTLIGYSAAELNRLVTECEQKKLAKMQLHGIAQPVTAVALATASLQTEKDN
Outline: as §1

ERG = molecular target: T4, ERG (Homo sapiens, UniProt P11308 1-479)
T4 sequence: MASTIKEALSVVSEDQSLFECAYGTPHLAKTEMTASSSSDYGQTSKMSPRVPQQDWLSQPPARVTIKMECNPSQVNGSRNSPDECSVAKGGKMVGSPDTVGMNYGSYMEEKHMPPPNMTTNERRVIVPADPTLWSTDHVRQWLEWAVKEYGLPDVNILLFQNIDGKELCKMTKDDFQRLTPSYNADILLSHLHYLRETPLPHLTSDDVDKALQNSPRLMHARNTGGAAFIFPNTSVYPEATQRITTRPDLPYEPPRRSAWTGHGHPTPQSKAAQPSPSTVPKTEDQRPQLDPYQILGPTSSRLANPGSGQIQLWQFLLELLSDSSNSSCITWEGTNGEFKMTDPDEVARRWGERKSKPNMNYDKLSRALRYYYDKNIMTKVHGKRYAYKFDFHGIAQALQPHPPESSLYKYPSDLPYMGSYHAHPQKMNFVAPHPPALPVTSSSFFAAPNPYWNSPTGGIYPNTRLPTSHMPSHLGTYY
Outline: as §1

ELF1 = ELF1 (Homo sapiens, UniProt P32519 1-619)
Chain of ELF1 (P32519 whole entry): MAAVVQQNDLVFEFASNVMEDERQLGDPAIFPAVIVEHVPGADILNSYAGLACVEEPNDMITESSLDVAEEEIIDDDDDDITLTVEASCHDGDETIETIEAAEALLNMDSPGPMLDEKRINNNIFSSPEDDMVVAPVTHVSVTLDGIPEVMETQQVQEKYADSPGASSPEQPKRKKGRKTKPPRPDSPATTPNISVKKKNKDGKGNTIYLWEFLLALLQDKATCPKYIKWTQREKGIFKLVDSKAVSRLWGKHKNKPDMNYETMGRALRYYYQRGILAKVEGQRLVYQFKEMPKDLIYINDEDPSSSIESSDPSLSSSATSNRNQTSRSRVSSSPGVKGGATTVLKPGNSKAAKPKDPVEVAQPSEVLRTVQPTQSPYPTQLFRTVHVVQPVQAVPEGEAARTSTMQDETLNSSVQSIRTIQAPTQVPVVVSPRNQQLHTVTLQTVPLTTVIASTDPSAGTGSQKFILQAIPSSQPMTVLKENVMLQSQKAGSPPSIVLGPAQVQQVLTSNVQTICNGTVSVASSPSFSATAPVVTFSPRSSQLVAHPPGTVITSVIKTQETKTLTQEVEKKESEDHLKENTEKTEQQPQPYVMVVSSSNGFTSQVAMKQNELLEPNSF
Outline: as §1

EHF = molecular target: T5, EHF (Homo sapiens, UniProt Q9NZC4 1-300)
T5 sequence: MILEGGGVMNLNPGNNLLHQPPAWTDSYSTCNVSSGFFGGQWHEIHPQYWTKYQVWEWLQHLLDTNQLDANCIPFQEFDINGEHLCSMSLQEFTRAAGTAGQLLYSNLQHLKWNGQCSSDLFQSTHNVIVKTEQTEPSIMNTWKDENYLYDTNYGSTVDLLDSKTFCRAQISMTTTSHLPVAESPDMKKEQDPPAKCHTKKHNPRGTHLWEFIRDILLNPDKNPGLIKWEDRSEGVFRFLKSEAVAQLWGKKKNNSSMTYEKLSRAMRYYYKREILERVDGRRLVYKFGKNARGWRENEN
Outline: as §1

SPI1 = SPI1 (Homo sapiens, UniProt P17947 1-270)
Outline: as §1

SPIB = SPIB (Homo sapiens, UniProt Q01892 1-262)
Chain of SPIB (Q01892 whole entry): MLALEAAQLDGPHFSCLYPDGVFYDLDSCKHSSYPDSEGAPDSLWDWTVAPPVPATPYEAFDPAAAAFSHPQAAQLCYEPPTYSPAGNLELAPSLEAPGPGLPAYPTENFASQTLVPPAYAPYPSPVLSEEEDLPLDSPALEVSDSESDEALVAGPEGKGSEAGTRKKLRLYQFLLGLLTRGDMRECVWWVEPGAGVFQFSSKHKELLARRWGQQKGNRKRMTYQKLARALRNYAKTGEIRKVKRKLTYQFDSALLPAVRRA
Outline: as §1

ELK3 = molecular target: T6, ELK3 (Homo sapiens, UniProt P41970 1-407)
T6 sequence: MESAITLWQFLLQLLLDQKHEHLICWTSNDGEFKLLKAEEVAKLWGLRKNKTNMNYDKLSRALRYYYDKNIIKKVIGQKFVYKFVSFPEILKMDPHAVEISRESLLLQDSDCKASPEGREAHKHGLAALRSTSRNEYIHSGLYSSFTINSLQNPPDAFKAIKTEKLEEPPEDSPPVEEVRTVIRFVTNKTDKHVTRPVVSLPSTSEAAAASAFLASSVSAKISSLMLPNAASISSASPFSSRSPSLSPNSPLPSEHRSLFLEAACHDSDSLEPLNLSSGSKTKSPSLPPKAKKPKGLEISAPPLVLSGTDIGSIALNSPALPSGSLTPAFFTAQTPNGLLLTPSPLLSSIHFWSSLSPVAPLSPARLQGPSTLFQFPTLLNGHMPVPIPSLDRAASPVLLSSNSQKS
Outline: as §1

Sequence: TTTCTT
- binding signal (FLI1): 1.42 fold enrichment (6-mer frequency, TF over GST control)
- binding signal (ELK1): 1.3 fold enrichment (6-mer frequency, TF over GST control)
- binding signal (GABPA): 1.42 fold enrichment (6-mer frequency, TF over GST control)
- binding signal (ERG): 1.37 fold enrichment (6-mer frequency, TF over GST control)
- binding signal (ELF1): 1.38 fold enrichment (6-mer frequency, TF over GST control)
- binding signal (EHF): 1.29 fold enrichment (6-mer frequency, TF over GST control)
- binding signal (SPI1): 1.37 fold enrichment (6-mer frequency, TF over GST control)
- binding signal (SPIB): 1.24 fold enrichment (6-mer frequency, TF over GST control)
- binding signal (ELK3): 1.31 fold enrichment (6-mer frequency, TF over GST control)

Sequence: GCCCGC
- binding signal (FLI1): 1.09 fold enrichment (6-mer frequency, TF over GST control)
- binding signal (ELK1): 1.15 fold enrichment (6-mer frequency, TF over GST control)
- binding signal (GABPA): 1.1 fold enrichment (6-mer frequency, TF over GST control)
- binding signal (ERG): 1.1 fold enrichment (6-mer frequency, TF over GST control)
- binding signal (ELF1): 1.07 fold enrichment (6-mer frequency, TF over GST control)
- binding signal (EHF): 1.09 fold enrichment (6-mer frequency, TF over GST control)
- binding signal (SPI1): 1.01 fold enrichment (6-mer frequency, TF over GST control)
- binding signal (SPIB): 1.03 fold enrichment (6-mer frequency, TF over GST control)
- binding signal (ELK3): 1.24 fold enrichment (6-mer frequency, TF over GST control)

Sequence: CGGCTT
- binding signal (FLI1): 1.17 fold enrichment (6-mer frequency, TF over GST control)
- binding signal (ELK1): 1.2 fold enrichment (6-mer frequency, TF over GST control)
- binding signal (GABPA): 1.12 fold enrichment (6-mer frequency, TF over GST control)
- binding signal (ERG): 1.19 fold enrichment (6-mer frequency, TF over GST control)
- binding signal (ELF1): 1.13 fold enrichment (6-mer frequency, TF over GST control)
- binding signal (EHF): 1.13 fold enrichment (6-mer frequency, TF over GST control)
- binding signal (SPI1): 1.17 fold enrichment (6-mer frequency, TF over GST control)
- binding signal (SPIB): 1.18 fold enrichment (6-mer frequency, TF over GST control)
- binding signal (ELK3): 1.12 fold enrichment (6-mer frequency, TF over GST control)

Sequence: CCTCGC
- binding signal (FLI1): 1.53 fold enrichment (6-mer frequency, TF over GST control)
- binding signal (ELK1): 1.54 fold enrichment (6-mer frequency, TF over GST control)
- binding signal (GABPA): 1.43 fold enrichment (6-mer frequency, TF over GST control)
- binding signal (ERG): 1.5 fold enrichment (6-mer frequency, TF over GST control)
- binding signal (ELF1): 1.37 fold enrichment (6-mer frequency, TF over GST control)
- binding signal (EHF): 1.42 fold enrichment (6-mer frequency, TF over GST control)
- binding signal (SPI1): 1.39 fold enrichment (6-mer frequency, TF over GST control)
- binding signal (SPIB): 1.42 fold enrichment (6-mer frequency, TF over GST control)
- binding signal (ELK3): 1.26 fold enrichment (6-mer frequency, TF over GST control)

Sequence: CCTCGT
- binding signal (FLI1): 1.16 fold enrichment (6-mer frequency, TF over GST control)
- binding signal (ELK1): 1.1 fold enrichment (6-mer frequency, TF over GST control)
- binding signal (GABPA): 1.39 fold enrichment (6-mer frequency, TF over GST control)
- binding signal (ERG): 1.24 fold enrichment (6-mer frequency, TF over GST control)
- binding signal (ELF1): 1.3 fold enrichment (6-mer frequency, TF over GST control)
- binding signal (EHF): 1.18 fold enrichment (6-mer frequency, TF over GST control)
- binding signal (SPI1): 1.31 fold enrichment (6-mer frequency, TF over GST control)
- binding signal (SPIB): 1.13 fold enrichment (6-mer frequency, TF over GST control)
- binding signal (ELK3): 1.37 fold enrichment (6-mer frequency, TF over GST control)

Sequence: TACACA
- binding signal (FLI1): 1.21 fold enrichment (6-mer frequency, TF over GST control)
- binding signal (ELK1): 1.14 fold enrichment (6-mer frequency, TF over GST control)
- binding signal (GABPA): 1.15 fold enrichment (6-mer frequency, TF over GST control)
- binding signal (ERG): 1.26 fold enrichment (6-mer frequency, TF over GST control)
- binding signal (ELF1): 1.21 fold enrichment (6-mer frequency, TF over GST control)
- binding signal (EHF): 1.25 fold enrichment (6-mer frequency, TF over GST control)
- binding signal (SPI1): 1.11 fold enrichment (6-mer frequency, TF over GST control)
- binding signal (SPIB): 1.23 fold enrichment (6-mer frequency, TF over GST control)
- binding signal (ELK3): 1.18 fold enrichment (6-mer frequency, TF over GST control)

Sequence: AAGTGC
- binding signal (FLI1): 1.32 fold enrichment (6-mer frequency, TF over GST control)
- binding signal (ELK1): 1.33 fold enrichment (6-mer frequency, TF over GST control)
- binding signal (GABPA): 1.13 fold enrichment (6-mer frequency, TF over GST control)
- binding signal (ERG): 1.32 fold enrichment (6-mer frequency, TF over GST control)
- binding signal (ELF1): 1.28 fold enrichment (6-mer frequency, TF over GST control)
- binding signal (EHF): 1.34 fold enrichment (6-mer frequency, TF over GST control)
- binding signal (SPI1): 1.67 fold enrichment (6-mer frequency, TF over GST control)
- binding signal (SPIB): 1.34 fold enrichment (6-mer frequency, TF over GST control)
- binding signal (ELK3): 1.39 fold enrichment (6-mer frequency, TF over GST control)

Sequence: GTAATT
- binding signal (FLI1): 1.23 fold enrichment (6-mer frequency, TF over GST control)
- binding signal (ELK1): 1.1 fold enrichment (6-mer frequency, TF over GST control)
- binding signal (GABPA): 1.19 fold enrichment (6-mer frequency, TF over GST control)
- binding signal (ERG): 1.19 fold enrichment (6-mer frequency, TF over GST control)
- binding signal (ELF1): 1.22 fold enrichment (6-mer frequency, TF over GST control)
- binding signal (EHF): 1.21 fold enrichment (6-mer frequency, TF over GST control)
- binding signal (SPI1): 1.25 fold enrichment (6-mer frequency, TF over GST control)
- binding signal (SPIB): 1.23 fold enrichment (6-mer frequency, TF over GST control)
- binding signal (ELK3): 1.29 fold enrichment (6-mer frequency, TF over GST control)
